The results in this text go back to PubChem BioAssay (NCATS).

Records with an inconclusive call do not appear. A number with no mark means an inactive call. Calls of active or inactive are those of the source. Unless noted, calls come from the whole dose curve; as a rule, active = well fitted curve in the direction sought with a large enough effect; inconclusive = small, poorly fitted or top-dose-only effect, or another doubt; inactive = no such curve, though single readings can be large; an effect the other way counts as inactive or inconclusive.

Experiment [1] is described as follows: BET inhibitor-based combinations targeting novel dependencies in MECOM-rearranged (r) AML: OCI-AML3 cell line (AID 2202232).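 Note: series mostly up to about 46 µM; plate controls were DMSO vehicle wells for no effect and wells without cells for full effect; nearly all actives have a fitted effect of over 35% in size.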 The following applies: Potency: OCI-AML3 viability. The gist of the method: (§1)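 Readout: CellTiter-Glo luminescence. Exposure: 48 h, 11 concentrations, 500 cells/well. Metric: AUC and within-line Z-AUC after DMSO/empty-well normalization.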

The target in experiment [2] is Aldehyde dehydrogenase 1A1 (Homo sapiens) (UniProt P00352). The experiment in a line: qHTS for Inhibitors of the Aldehyde Dehydrogenase Family (ALDH1A1) Confirmatory screens (AID 2061316). Note: nearly all actives have a fitted effect of over 65% in size. Note: potency is the fitted concentration of half-maximal effect.
Experiment [3] addresses Cellular tumor antigen p53 (Homo sapiens) (UniProt P04637). Briefly: Primary qHTS for small molecule compounds that upregulate eGFP-tagged delta133p53alpha (in N-terminal) cells. (AID 2060322).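 For activation: cells pre-induced with doxycycline then dosed without doxycycline; series mostly up to about 56 µM; 0% = DMSO vehicle and 100% = reference activator.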 Note: nearly all actives have a fitted effect of over 75% in size. Note: potency is the fitted concentration of half-maximal effect. The following applies: NCI-H358 eGFP-delta133p53alpha fluorescence, 24 h; activation: stronger effect = higher value. A digest of the protocol:
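NCI-H358 cells pre-induced 24 h with 10 ng/ml doxycycline for eGFP-delta133p53alpha, plated dox-free and exposed 24 h at 37C to titrated compounds. Fixed, Hoechst-stained; gated GFP peak intensity by laser scanning cytometry, normalized to DMSO (0%) and 57.5 uM 5-azacytidine (100%).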
(In qHTS, concentration-response curves come from the screen itself.)

Experiment [4] has as its target Aldehyde dehydrogenase, mitochondrial (Homo sapiens) (UniProt P05091). The experiment in a line: qHTS for Inhibitors of the Aldehyde Dehydrogenase Family (ALDH2) Primary screen (AID 2061308).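 Note: plate controls were vehicle for no effect and reference inhibitor for full effect; nearly all actives have a fitted effect of over 55% in size.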
The target is the same in experiment [5]. The experiment in a line: qHTS for Inhibitors of the Aldehyde Dehydrogenase Family (ALDH2) Confirmatory screens (AID 2061303; active = well fitted inhibition curve with a large enough effect; title and protocol of this record describe different tests; note: % is set by controls: 0 for no effect and ±100 for the full control effect; nearly all actives have a fitted effect of over 45% in size).
Experiment [6] can be described thus: qHTS for Inhibitors of the Aldehyde Dehydrogenase Family (ALDH1A2, ALDH1A3, ALDH2, ALDH3A1) (AID 2061307). For Potency: test system not described further here; potency is the fitted concentration of half-maximal effect. Note: nearly all actives have a fitted effect of over 50% in size.
The target in experiment [7] is Retinaldehyde dehydrogenase 3 (Homo sapiens) (UniProt P47895). Briefly: qHTS for Inhibitors of the Aldehyde Dehydrogenase Family (ALDH1A3) Primary screen (AID 2061315). Note: potency is the fitted concentration of half-maximal effect.
Experiment [8] has the same target. The experiment in a line: qHTS for Inhibitors of the Aldehyde Dehydrogenase Family (ALDH1A3) Validation screen (AID 2061312). Note: nearly all actives have a fitted effect of over 45% in size. Note: potency is the fitted concentration of half-maximal effect.
Experiment [9] has the same target. The experiment in a line: qHTS for Inhibitors of the Aldehyde Dehydrogenase Family (ALDH1A3) Confirmatory screens (AID 2061311). Note: nearly all actives have a fitted effect of over 60% in size. Note: potency is the fitted concentration of half-maximal effect.
Experiment [10] addresses Retinal dehydrogenase 2 (Homo sapiens) (UniProt O94788). The experiment in a line: qHTS for Inhibitors of the Aldehyde Dehydrogenase Family (ALDH1A2) Confirmation screens (AID 2061314). Note: nearly all actives have a fitted effect of over 65% in size. Note: potency is the fitted concentration of half-maximal effect.
A short description of experiment [11]: BET inhibitor-based combinations targeting novel dependencies in MECOM-rearranged (r) AML: MV-4-11 cell line (AID 2202233).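 Note: plate controls were DMSO for no effect and blank wells for full effect; nearly all actives have a fitted effect of over 45% in size.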 The gist of the method: (§2)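 Seeding density was 500 cells/well, and drug exposure lasted 48 hr under standard culture conditions. Read-out used CellTiter-Glo reagent with a 15 min room-temperature incubation before luminescence measurement; AUC and Z-AUC summarize the normalized responses.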

Experiment [12] is described as follows: BET inhibitor-based combinations targeting novel dependencies in MECOM-rearranged (r) AML: HNT-34 cell line (AID 2202234).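 Note: plate controls were vehicle wells for no effect and cell-free wells for full effect; nearly all actives have a fitted effect of over 35% in size.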 The gist of the method: as §2
Experiment [13] is described as follows: BET inhibitor-based combinations targeting novel dependencies in MECOM-rearranged (r) AML: AML-191 cell line (AID 2202236;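 note: plate controls were vehicle wells for no effect and wells without cells for full effect; nearly all actives have a fitted effect of over 35% in size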). A digest of the protocol: as §1
A short description of experiment [14]: BET inhibitor-based combinations targeting novel dependencies in MECOM-rearranged (r) AML: AML-194 cell line (AID 2202237;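 note: plate controls were vehicle wells for no effect and wells without cells for full effect; nearly all actives have a fitted effect of over 40% in size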). The gist of the method:
as §1

Chain of Cellular tumor antigen p53 (Homo sapiens) (P04637 whole entry, looked up): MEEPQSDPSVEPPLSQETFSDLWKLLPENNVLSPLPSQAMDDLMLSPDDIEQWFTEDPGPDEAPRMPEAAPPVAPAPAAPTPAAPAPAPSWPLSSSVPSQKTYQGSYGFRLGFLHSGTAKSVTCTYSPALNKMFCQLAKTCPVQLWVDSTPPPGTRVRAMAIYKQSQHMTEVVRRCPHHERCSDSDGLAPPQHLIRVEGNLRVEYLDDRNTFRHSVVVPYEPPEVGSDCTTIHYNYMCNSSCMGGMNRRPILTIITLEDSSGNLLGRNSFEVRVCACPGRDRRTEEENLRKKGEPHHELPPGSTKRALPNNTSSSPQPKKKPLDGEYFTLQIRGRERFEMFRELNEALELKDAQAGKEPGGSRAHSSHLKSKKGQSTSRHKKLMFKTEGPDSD

With `CNCC(O)c1ccc(O)cc1` (configuration not stated), the Potency entry in experiment [1] is “inactive”.

As to `CO[C@@H]1[C@H](O)[C@@H](O[C@@H]2C[C@H]3CC[C@@H]4C(CC[C@]5(C)[C@@H](C6=CC(=O)OC6)CC[C@]45O)[C@@]3(C)[C@H](O)C2)O[C@H](C)[C@@H]1O` (some centres not stated), the Potency result in experiment [2] is “inactive”.

Take `CN(N=O)c1cc(O)ccc1O`: the Potency in [2] was 2.25 µM (active).

For `C=CCN1CC[C@]23c4c5ccc(O)c4O[C@H]2[C@@H](O)CC[C@@]3(O)[C@H]1C5`, the activation in experiment [3] is 4.33%. In addition, in [4], the Potency result was “inactive”.

For the compound `OCCCCC#Cc1cncc(OC[C@@H]2CCN2)c1`, the activation in experiment [3] is -1.43%. The Potency entry in experiment [4] is “inactive”.

Regarding `NNC(=O)c1nn(Cc2ccc(Cl)cc2Cl)c2ccccc12`, the activation in experiment [3] is 17%. The Potency result in experiment [5], in experiment [4] and in experiment [7] was “inactive” each time. Also, the Potency in experiment [6] was 8.91 µM (active).

Regarding `CC[C@@H]1C[C@H]2CC[C@H](O2)[C@H](C)C(=O)O[C@@H](C)C[C@@H]2CC[C@@H](O2)[C@@H](C)C(=O)O[C@H](CC)C[C@H]2CC[C@H](O2)[C@H](C)C(=O)O[C@@H](C)C[C@@H]2CC[C@@H](O2)[C@@H](C)C(=O)O1`, the Potency in experiment [3] was 6.3 µM (active). Moreover, in experiment [4], the Potency result is “inactive”.

As for `COC(=O)[C@]12CCCC(C)(C)C1CCc1cc(C(C)C)c(O)c(O)c12` (some centres not stated), the activation in [3] was -23.7%. Moreover, the Potency entry in [4] was “inactive”.

In the case of `COc1cc2c(c(OC)c1OC)-c1ccc(SC)c(=O)cc1[C@@H](NC(C)=O)CC2`, in experiment [3], the activation is 8.33%. Also, in experiment [4], the Potency result was “inactive”.

For `COc1ccc(CC2C(=O)NC(C)C(=O)N(C)C3Cc4ccc(cc4)Oc4cc(ccc4OC4OC(CO)C(O)C(O)C4O)CC(C(=O)NC(C)C(=O)NC(CCC(=O)O)C(=O)N2C)N(C)C3=O)cc1` (configuration not stated), in experiment [3], the activation was 5.36%. The Potency entry in experiment [4] was “inactive”.

As for `N#Cc1ccc([C@H]2CCCC[C@H]2O)cc1C(F)(F)F`, the activation in experiment [3] is 11%. Besides, the Potency entry in experiment [4], in experiment [8] and in experiment [7] was “inactive” in each case.

`CC(=O)OC12C(O)C(C)C3(O)C4C=C(C)C(=O)C4CC(CO)=CC3C1C2(C)C` (configuration not stated): the activation in experiment [3] is -3.05%. In addition, the Potency result in experiment [4] was “inactive”.

On to `CCCN1CCO[C@H]2c3cc(O)ccc3OC[C@@H]21`, for which the activation in [3] is 4.46%. Besides, the Potency entry in experiment [4] is “inactive”.

As to `CN1C(=O)CN=C(c2ccccc2Cl)c2cc(Cl)ccc21`, in experiment [3], the activation is -10%. In addition, the Potency result in experiment [4], in experiment [8] and in [7] was “inactive” throughout.

Turning to `COC1(C[S@@](=O)c2ccccc2)CCN(CCc2c[nH]c3ccc(F)cc23)CC1`, the activation in experiment [3] was -6.68%. Also, the Potency result in [4], in [8] and in experiment [7] was “inactive” in each case.

Turning to `C/C=C(/C)C1C=CC2CC(C)CC(C)C2C1/C(O)=C1\C(=O)NC(CC(C)(O)C(=O)O)C1=O` (configuration not stated), the activation in experiment [3] is -26%. The Potency result in experiment [4], in experiment [9] and in [7] was “inactive” throughout.

Consider `CN(C(=O)CN1C(=O)COc2cc(Cl)c(Cl)cc21)[C@@H](CN1CCCC1)c1ccc(-c2cccc(C(N)=O)c2)cc1`, for which the Potency in experiment [3] was 21.3 µM (active). Also, the Potency result in experiment [4] was “inactive”.

With `N#Cc1ccc(N2CCN(C(=O)COc3ccc4[nH]cc(CCN)c4c3)CC2)cc1`, in experiment [3], the activation was -4.3%. Moreover, the Potency entry in experiment [5], in experiment [4], in experiment [8] and in experiment [2] was “inactive” throughout.

With `Cc1ccc2c(c1)[C@H]1CN(C)CC[C@H]1N2C(=O)CSc1nnnn1-c1ccc(Cl)cc1`, in [3], the activation is -6.68%. The Potency entry in [4], in [8] and in experiment [7] was “inactive” throughout.

For `C#CC1(O)CCC2C3CCC4=CC(=O)CCC4=C3C=CC21C` (configuration not stated), in experiment [3], the activation is -16.3%. The Potency result in [4] is “inactive”.

For the compound `Cc1cccc(NC(=O)NC2N=C(c3ccccc3)c3ccccc3N(CC(=O)c3ccccc3C)C2=O)c1` (configuration not stated), the activation in experiment [3] is -13.8%. Also, the Potency entry in experiment [4], in experiment [8] and in experiment [7] was “inactive” in each case.

As to `COc1cc2c(cc1O)C1(C)CCC(O)C(C)(C)C1CC2=O` (configuration not stated), the activation in experiment [3] was -4.58%. For the same compound, the Potency result in [4] was “inactive”.

With `Clc1ccc(OCC2=NCCN2)cc1Cl`, in experiment [3], the activation was -0.955%. Also, the Potency result in experiment [4], in experiment [8] and in experiment [7] was “inactive” each time.

For the compound `CC(=O)O[C@H]1CC[C@@]2(CI)C(=CC[C@@H]3[C@@H]2CC[C@]2(C)C(=O)CC[C@@H]32)C1`, the activation in experiment [3] is 13.7%. Moreover, the Potency result in [6] was “inactive”. Moreover, the Potency in experiment [2] was 10.1 µM (active).

Regarding `COC1=C[C@@H]2[C@@H]3Cc4ccc(OC)c(O)c4[C@]2(CCN3C)CC1=O`, in experiment [3], the activation was 8.33%. Moreover, the Potency result in [6], in experiment [4], in [9], in experiment [7], in experiment [2] and in experiment [1] was “inactive” throughout. Besides, the Potency entry in experiment [11], in [12], in [13] and in experiment [14] was “inactive” throughout. In experiment [10], the Potency was 7.12 µM (active).

Consider `CCN1C[C@]2(COC(=O)c3ccccc3N3C(=O)C[C@H](C)C3=O)CC[C@H](OC)[C@@]34[C@@H]5C[C@H]6[C@H](OC)[C@@H]5[C@](O)(C[C@@H]6OC)[C@](O)([C@@H](OC)[C@H]23)[C@@H]14`, for which the activation in experiment [3] was 10.3%. The Potency result in [5], in [6], in [4], in experiment [9], in [10] and in experiment [7] was “inactive” each time. Further, the Potency result in [2] is “inactive”.

For the compound `C=CC(C)(C)c1[nH]c2c(CC=C(C)C)cc(CC=C(C)C)cc2c1C[C@@H]1NC(=O)[C@H](C)NC1=O`, in experiment [3], the activation is 14.3%. Further, the Potency result in experiment [4] was “inactive”.

For `O=S(=O)(c1ccccc1F)N1CCOc2c(N3CCNCC3)cccc21`, the activation in experiment [3] is 9.07%. Also, the Potency result in [5], in experiment [6], in experiment [4], in [9], in experiment [10] and in [7] was “inactive” each time. Besides, in experiment [2], the Potency entry is “inactive”.

For the compound `COc1ccc2c(C(=O)c3ccc(Cl)cc3)c(C)n(CC(=O)O)c2c1`, the activation in experiment [3] was -36.8%. The Potency result in experiment [6], in [4], in experiment [9], in experiment [10], in [7] and in [2] was “inactive” throughout.

Regarding `C1=C(c2cnc[nH]2)c2ccsc2CC1`, in experiment [3], the activation is -3.34%. The Potency result in experiment [4] was “inactive”. Moreover, in experiment [8], the Potency was 5.62 µM (active).

Turning to `CCC(C)C1NC(=O)C(C(C)=O)=C1O` (configuration not stated), in [3], the activation is 13%. The Potency entry in [5], in [6], in [4] and in experiment [7] was “inactive” throughout.

As to `CC/C=C/C=C/C1(C)OC(OC)=C(C(=O)C2C(C)C(=O)c3cc(OC)c(O)c(O)c3C2(C)O)C1=O` (configuration not stated), the activation in experiment [3] is 0.893%. The Potency entry in experiment [6] and in experiment [4] was “inactive” each time. Moreover, the Potency in experiment [9] is 11 µM (active).

In the case of `CCC1NC(=O)C2C(Cl)C(Cl)CN2C(=O)C(CC)NC(=O)CC(c2ccccc2)NC(=O)C(CO)NC1=O` (configuration not stated), the activation in [3] is -6.87%. Further, the Potency entry in [5], in [4], in experiment [10] and in experiment [7] was “inactive” in each case.

For `CCc1[nH]c2ccc(OC)cc2c1CCN(C)C`, the activation in experiment [3] was 8.59%. In addition, the Potency result in experiment [5], in experiment [4] and in [9] was “inactive” throughout.

Consider `CS[C@]1(CO)C(=O)N2[C@H]3C(=CC=C[C@@H]3O)C[C@@]2(SC)C(=O)N1C`, for which the activation in [3] was -6.11%. The Potency result in [4] was “inactive”.

Take `CC1CCCC(O)CCC/C=C/c2cc(O)cc(O)c2C(=O)O1` (configuration not stated): the activation in experiment [3] is 28.2%. Also, the Potency entry in [4] is “inactive”.

On to `O=C(OC[C@H]1O[C@@H](Oc2ccc(O)cc2CO)[C@H](O)[C@@H](O)[C@@H]1O)c1ccccc1`, for which the activation in experiment [3] is 28.6%. Also, the Potency entry in experiment [4] was “inactive”.

In the case of `Cc1[nH]c2ccc(Cl)cc2c1CCN(C)C`, in [3], the activation was -3.82%. The Potency entry in [5], in experiment [6], in experiment [9], in experiment [10] and in experiment [7] was “inactive” each time. In experiment [8], the Potency was 10 µM (active).

For `COc1cc(N2CCN(C)CC2)ccc1N`, in [3], the activation is 20%. For the same compound, the Potency result in experiment [6] and in experiment [4] was “inactive” throughout. For the same compound, the Potency is 25.2 µM (active) in experiment [9] and 1.26 µM (active) in [7].
